Data published in PubChem BioAssay.

Assay: Plasmodium falciparum growth inhibition, primary screen, strain 3D7, DAPI fluorescence, 100 nL (AID 1184);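 further: parasites grown inside human red blood cells in medium with human serum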
Conditions: P. falciparum 3D7 growth, 3 d, higher = more signal

Compound	z-score
CCC=CCCC(OC(=O)c1ccc(Br)cc1)C1=CCCCC1=O (stereo unspecified)	-0.713
COc1ccc(O[C@H]2C=C[C@@H](c3ccccc3)O[C@@H]2CON=C2[C@H]3CCn4c(=O)n(-c5ccccc5)c(=O)n4[C@H]3[C@H](O)[C@@H]3O[C@H]23)cc1	-0.725
CC(C)CON=C1[C@H]2CCn3c(=O)n(Cc4cc5c(cc4Cl)OCO5)c(=O)n3[C@H]2[C@H](O)[C@@H]2O[C@H]12	-1.17
CCOC(=O)NN=C1C[C@@H](O)[C@@H](O)[C@@H]2[C@@H]3C(=O)N([C@@H](C)c4ccccc4)C(=O)[C@@H]3CC[C@H]12	-0.125
O=C1C[C@@H](O)[C@@H](O)[C@@H]2[C@@H]3C(=O)N(C[C@@H]4CCCO4)C(=O)[C@@H]3CC[C@H]12	0.116
CO[C@H]1COC(=O)[C@@H]2CCCN2C(=O)CC=C[C@@H](C)[C@H](OC)COC(=O)[C@@H](OCc2ccccc2)C=C[C@@H]1C	-1.42
CC(CCN1CCCc2nc(C)c(C)cc21)=NOC(C)CN1CCCCc2nc(C)c(C)cc21 (stereo unspecified)	-0.153
C[C@@H]1CC[C@H]2C(=O)O[C@@H](Cc3ccccc3)CN2[C@H]1c1ccc(Br)cc1	0.209
COC(=O)[C@H]1O[C@@H](c2c(OC)c(OC)c(C)c(OC)c2OC)[C@H](C)[C@@H](O)[C@H]1C	0.0136
CC(C)(C)N1C(=O)[C@H]2[C@H]3[C@H](O)C=CC(=O)[C@@H]3CC[C@H]2C1=O	-0.0484
COC(=O)CC=C[C@H](C)[C@@H](OCc1cccc(Br)c1)[C@@H](C)[C@H](OC)C1CCCCC1	0.536
O=C1C[C@@H](O)[C@@H](O)[C@@H]2[C@@H]3C(=O)N(C[C@@H]4CCCO4)C(=O)[C@@H]3CC[C@@H]12	-0.223
O=C1C[C@@H](O)[C@@H](O)[C@@H]2[C@@H]3C(=O)N(Cc4ccccc4)C(=O)[C@@H]3CC[C@@H]12	0.328
CC(=O)OC[C@H]1OC(ON=CC[C@@H]2C=C[C@H](OC(C)=O)[C@@H](COC(C)=O)O2)[C@H](OC(C)=O)[C@@H](OC(C)=O)[C@@H]1OC(C)=O (stereo partly specified)	0.728
COc1ccc(O[C@H]2C=C[C@@H](c3ccccc3)O[C@@H]2CON=C(C)CCN2CCc3nc(-c4ccccc4)c(-c4ccccc4)cc3C2)cc1	-0.553
O=C(C=Cc1ccc2c(c1)OCO2)c1ccc(F)cc1	-0.533
CCN1C(=O)[C@H]2[C@H]3[C@H](O)[C@H](O)CC(=NO[C@@H](C)c4cn([C@H](CO)Cc5ccccc5)nn4)[C@@H]3CC[C@H]2C1=O	0.032
C[C@H]1COC(=O)[C@@H]2CCCN2C(=O)[C@@H](C)COC(=O)[C@H](Cc2ccccc2)NC1=O	-0.735

Compound	z-score
CO[C@@H]1COC(=O)CC=C[C@H](C)[C@H](OC)COC(=O)[C@H](C)NC(=O)CC=C[C@H]1C	-0.382
CC(C)C[C@H](NC(=O)CCC1CC(OC(=O)NCc2cccc3ccccc23)CC2(CCCC(COC(=O)NCc3ccccc3)O2)O1)C(=O)NCC(c1ccccc1)c1ccccc1 (stereo partly specified)	-1.65
Cc1ccc(S(=O)(=O)N[C@@H]2COC(=O)[C@@H](C)COC(=O)CC=C[C@H]2C)cc1	0.393
CO[C@@H]1COC(=O)[C@@H]2CCCN2C(=O)[C@@H](C)COC(=O)CC=C[C@H]1C	0.442
CCOC(=O)[C@H](Cc1ccccc1)NC(=O)CCC1CC(OC(=O)NCCc2ccc(F)cc2)CC2(CCCC(COC(=O)NCc3ccccc3)O2)O1 (stereo partly specified)	-1.64
CC(C)=CCCC(C)=CCON=C1C[C@@H](O)[C@@H](O)[C@@H]2[C@@H]3C(=O)N(c4cccc(Oc5ccccc5)c4)C(=O)[C@@H]3CC[C@@H]12	-1.58
CCOC(=O)[C@H](CC(C)C)NC(=O)CCC1CC(OC(=O)NCCc2ccc(F)cc2)CC2(CCCC(COC(=O)NCCc3ccccc3OC)O2)O1 (stereo partly specified)	-1.89
CC(C)CON=C1C[C@@H](O)[C@@H](O)[C@@H]2[C@@H]3C(=O)N(C4CCCCC4)C(=O)[C@@H]3CC[C@@H]12	-0.398
CCc1cc2c(nc1CC)CCN(CCC(C)=NO[C@H](C)c1cn([C@H](CO)Cc3ccccc3)nn1)C2	-1.91
CC(C)(C)N1C(=O)[C@H]2[C@H]3[C@H](O)[C@H](O)CC(=O)[C@H]3CC[C@H]2C1=O	-1.08
COC(=O)CC=C[C@@H](C)[C@@H](C=NO[C@@H]1O[C@H](COC(C)=O)[C@@H](OC(C)=O)[C@H](OC(C)=O)[C@H]1OC(C)=O)NS(=O)(=O)c1ccc(C)cc1	-0.0818
C[C@@H](c1ccccc1)N1C(=O)[C@H]2[C@H]3[C@H](O)[C@H](O)CC(=O)[C@H]3CC[C@H]2C1=O	0.676
CC(=O)O[C@H]1C2=CO[C@H](C)[C@H]3[C@H]4C5=C([C@H](O)[C@H]6O[C@H]6C5=O)[C@H](OC4C)[C@@]23C(=O)[C@@H]2O[C@@H]21 (stereo partly specified)	-1.24
O=C(NN=C1C[C@@H](O)[C@@H](O)[C@@H]2[C@@H]3C(=O)N(C[C@@H]4CCCO4)C(=O)[C@@H]3CC[C@@H]12)OCc1ccccc1	0.263
C=COC[C@@H]1CN2[C@@H](CC[C@@H](C)[C@@H]2c2ccc(Br)cc2)C(=O)O1	-0.977
CC(C)CON=C1C[C@@H](O)[C@@H](O)[C@@H]2[C@@H]3C(=O)N(C[C@@H]4CCCO4)C(=O)[C@@H]3CC[C@@H]12	0.192
CC(C)(C)N1C(=O)[C@H]2[C@H]3[C@H](O)[C@H](O)CC(=NOCc4ccccc4)[C@H]3CC[C@H]2C1=O	0.195
CCOC(=O)CCN1C(=O)[C@H]2[C@H]3[C@H](O)[C@H](O)CC(=NOCc4ccccc4)[C@H]3CC[C@H]2C1=O	0.172
